Over roughly 68,000 sequences, “fluorescence intensity (a.u.)” has its median near 9,100; the highest 2% begin near 16,000. Many of the other results were omitted from the sample, so the highest values are more common in it than they were.

In this experiment the target is OsWRKY34 (Oryza sativa, UniProt Q0JBA9 1-250). In words: protein-binding microarray (RPBM); PBS, 2% BSA, 51.3 ng/ul salmon testes DNA, 50 uM zinc acetate, 200 nM TF, 25 C, 1 h; high values mean tight binding. The conditions noted are these: protein: recombinant; tags: N-terminal polyhistidine and DsRed monomer fusion (pET32a); label: CyDye5-dUTP incorporated in the synthesized complementary strand; 3' TTTTT single-stranded linker to array surface; dsDNA, one strand shown. An outline of the steps: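 A custom Agilent array was converted to double-stranded form by primer extension with Cy5-dUTP and blocked with 2% BSA. Protein at 200 nM in PBS with 2% BSA, salmon testes DNA and 50 µM zinc acetate was applied for 1 h at 25 °C, followed by washing. The proteins were polyhistidine–DsRed N-terminal fusions of transcription factors, expressed in E. coli BL21-CodonPlus and Ni–NTA-purified. The binding signal is per-feature fluorescence intensity (arbitrary units) from an Axon 4000B scanner.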
OsWRKY34, sequence (Q0JBA9 entry or part of it): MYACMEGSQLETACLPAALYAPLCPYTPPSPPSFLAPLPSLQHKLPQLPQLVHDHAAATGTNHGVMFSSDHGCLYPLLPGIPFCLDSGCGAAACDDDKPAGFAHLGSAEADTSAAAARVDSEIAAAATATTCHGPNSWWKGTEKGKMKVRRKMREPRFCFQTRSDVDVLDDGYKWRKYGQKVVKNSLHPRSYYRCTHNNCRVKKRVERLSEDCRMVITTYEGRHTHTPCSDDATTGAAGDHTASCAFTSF
Consider “ACACTCTCGCCGTCGCCGCCTCCTCGCCTCCGCTTACTCCCGGAGTCACCTAGTGCAG”, for which the binding signal was 16700 fluorescence intensity (a.u.). The same measure for “TTTTCCAAACTTCCAACTTTCTATCACATCAAACCTTTCACGGAGTCACCTAGTGCAG”: 8100 fluorescence intensity (a.u.); for “AGCTTCCTCCGTTTTTTTCTTTCTTTCTTTCTTTTTTTTTCGGAGTCACCTAGTGCAG”: 11800 fluorescence intensity (a.u.); for “TCCACGTTCACTTATCAGCCCCAACGTCTTAGCTTCCGATCGGAGTCACCTAGTGCAG”: 9260 fluorescence intensity (a.u.). With “GTCGCTTGTCGTTGTTGCCCTGAACTGTTGGTGCTGGTTCCGGAGTCACCTAGTGCAG” the figure was 9320 fluorescence intensity (a.u.); with “CTCACTCCTGGCGCCGGTGACCTCTCTGCCACTCCACCGGCGGAGTCACCTAGTGCAG”, 8550 fluorescence intensity (a.u.); with “ACTGTTCGTTTTTCCACTTAAGTTCTGCTTGGTTTTTTTTCGGAGTCACCTAGTGCAG”, 16600 fluorescence intensity (a.u.). With “ACCCACTTTCGACTCCATGAATTTCATCACATTTGTTTTACGGAGTCACCTAGTGCAG” the figure was 18600 fluorescence intensity (a.u.). For “CTCGTTATATCTATTATAAATTTTTTAATATACATGTTATCGGAGTCACCTAGTGCAG”, the binding signal is 9040 fluorescence intensity (a.u.). Regarding “TTCCTTTTGTGTTGTTTCCCTTTCAGTTTCATCTTTTGCTCGGAGTCACCTAGTGCAG”, the binding signal is 8110 fluorescence intensity (a.u.). Turning to “TATTTTTTGGTTGTCCTTTGTTTTTTTAAAAAATATTTGTCGGAGTCACCTAGTGCAG”, the binding signal is 8170 fluorescence intensity (a.u.). With “ACTTGATGTTCTTTCGTTCTTTCCTGCGAAAACGTCAGGCCGGAGTCACCTAGTGCAG” the figure was 25600 fluorescence intensity (a.u.). With “GGAGCACCTGTCGTGCGCTGCCGCCATGTACGCGGCGCCGCGGAGTCACCTAGTGCAG” the figure was 8360 fluorescence intensity (a.u.); with “CTGCAATCTAGCCATCTGTTATCTATCCATGCATCGATGTCGGAGTCACCTAGTGCAG”, 8120 fluorescence intensity (a.u.); with “GTTCTCGATGTGTTCTAAAATTTTGTTGTTTATAATTTTTCGGAGTCACCTAGTGCAG”, 8190 fluorescence intensity (a.u.). The same measure for “GATATTTTGCTTGTATTGTTCGACCACTCGTCTTATTAAACGGAGTCACCTAGTGCAG”: 8040 fluorescence intensity (a.u.); for “CTTTTGCAACTCAAGCTACTATATCTATGATGGCATCTGACGGAGTCACCTAGTGCAG”: 8400 fluorescence intensity (a.u.).

With “CCAAGACCGCACCCGTATAAAGCCGCAGACCTCTCTCTCCCGGAGTCACCTAGTGCAG”, the binding signal was 10100 fluorescence intensity (a.u.).

As to “ATGGCGTTTGGGTTTGGCTCGGGTTGATCTGGATAAGGGACGGAGTCACCTAGTGCAG”, the binding signal was 9020 fluorescence intensity (a.u.). With “CAAATTATGAGCCTGTTCACTTTGATGCTCTTTTCAACCACGGAGTCACCTAGTGCAG” the figure was 8320 fluorescence intensity (a.u.); with “GCTCCAGATCTGTGGGTGTCTTTGGGTGAGTGGGCAAATACGGAGTCACCTAGTGCAG”, 11200 fluorescence intensity (a.u.). With “CCTGATCGGATTTGGTTGGCTGGTGCTCTAGATGATGTACCGGAGTCACCTAGTGCAG” the figure was 8170 fluorescence intensity (a.u.). The same measure for “TCCTTTTGCTTTCTTTCTTTTGTGTTTTTCAAATTTCTACCGGAGTCACCTAGTGCAG”: 9810 fluorescence intensity (a.u.); for “CACTCTGCAGCTCTGCTCGTTTTGCACACGGGTGACTCGTCGGAGTCACCTAGTGCAG”: 9700 fluorescence intensity (a.u.); for “AGGGAATTTCCCGTTCTTGCGCTCCTGGATTTCTTGCCCACGGAGTCACCTAGTGCAG”: 9560 fluorescence intensity (a.u.). As for “TCCGTTCCATCGTAATCCTTCTCCGATCCGAATTTGCTTCCGGAGTCACCTAGTGCAG”, the binding signal is 9120 fluorescence intensity (a.u.). The same measure for “TTTATGTAATGCCTTAAGATCACACATTGACTTATTTTTGCGGAGTCACCTAGTGCAG”: 8050 fluorescence intensity (a.u.); for “CTACTAGTACAGGCTATATCGCTTACTCCCTTTGTCCTAACGGAGTCACCTAGTGCAG”: 8420 fluorescence intensity (a.u.); for “ATCCAATGGTATAATTTTTTTAGGGAAGGGTTTTTTTTTCCGGAGTCACCTAGTGCAG”: 12600 fluorescence intensity (a.u.). For “CTCTTGAACGTTGTCGCCCGCCGTTTCCCGCCGCTGTCTCCGGAGTCACCTAGTGCAG”, the binding signal was 18200 fluorescence intensity (a.u.).

“ATATACAGATTTCGATCGGCGACGTTAGTGATCAGCTGGGCGGAGTCACCTAGTGCAG”: the binding signal is 35200 fluorescence intensity (a.u.). The same measure for “CTTGGCTGTTCTTGGGTGGGTGAGGTGGGGCGGTCGGATCCGGAGTCACCTAGTGCAG”: 17100 fluorescence intensity (a.u.); for “TTTACAATGGTATCTATGTGTTGTTTTTGTGTGTGTGTGTCGGAGTCACCTAGTGCAG”: 10100 fluorescence intensity (a.u.); for “GTGGGGTGGGTGAGCGGGATGCGGGGCTTAGGCGGGGAAGCGGAGTCACCTAGTGCAG”: 16500 fluorescence intensity (a.u.).

In the case of “TTTGGTTACCGCATTTTTGTGTTCTTCTGTGCAGTTTAGCCGGAGTCACCTAGTGCAG”, the binding signal is 8150 fluorescence intensity (a.u.). The same measure for “TGATGTCTTATCTCGGGTCTCATCTTTTCGCTTATGCTTACGGAGTCACCTAGTGCAG”: 8990 fluorescence intensity (a.u.); for “GAACTTATTTTACTGCAATTGTTTGCATCACTTATTCTAACGGAGTCACCTAGTGCAG”: 9570 fluorescence intensity (a.u.).

With “GAGGTAGGGAGAGGTTTCGTTAGGGTTTCGGGCGGGGATGCGGAGTCACCTAGTGCAG”, the binding signal is 19900 fluorescence intensity (a.u.). On to “ATGACATGTCATGGGACTTACTTTACATGGTTTTGAATACCGGAGTCACCTAGTGCAG”, for which the binding signal is 8140 fluorescence intensity (a.u.).

For “AATCTGTGGGCAGGGGCGGCGACGTCGGCGGGCGAGGGCTCGGAGTCACCTAGTGCAG”, the binding signal is 8660 fluorescence intensity (a.u.).

Turning to “GTGGGAGGGAGGGCGGCGAGCTGCGCGGCGAACCTCGAGCCGGAGTCACCTAGTGCAG”, the binding signal was 8120 fluorescence intensity (a.u.). The same measure for “CATTGTTTTCTAATATTCGGCCATGGCTTTTGACATTTTACGGAGTCACCTAGTGCAG”: 8430 fluorescence intensity (a.u.).

The values are drawn from PMC7819943, “Rice protein-binding microarrays: a tool to detect cis-acting elements near promoter regions in rice”.
